From the OligoGym collection

The sequences below were run against CMYA5 (assay: pooled miR-30 sensor sort-seq; sequence = guide strand). Settings: shRNA.

Compared with TTAACATCTGGTCACTTCTTGC, TTTCTAACACTAGATTTCCTTC is higher in sensor-assay potency score (higher = more potent): -0.814 for the first, -0.717 for the second.

In the case of TTTTTCTTCACTGTGATCTGGC, the sensor-assay potency score (higher = more potent) is reported as 0.846.

The sequences below were run against CNGA4 in the same assay as above. Settings: shRNA.

First: ATGATGTACATCTCTTGGCCAA
Second: TACCAGTCAATAACTCGCCGCT
The sensor-assay potency score (higher = more potent) of the first is lower: -1.02 for the first, 0.117 for the second.

Compared with TGCTTGTGGATACTCGCTCAGC, ACTGTAGTCAGTATCAGCGTGG is higher in sensor-assay potency score (higher = more potent): -1.17 for the first, -0.617 for the second.

Compared with TCTCGGATGATGTACATCTCTT, TCGGATGATGTACATCTCTTGG is lower in sensor-assay potency score (higher = more potent): -0.967 for the first, -1.02 for the second.

Going from TAAGCTGTGCGGGTCTCTGTGC to TCGTTGGTCATCTTCTTGTTGA, the sensor-assay potency score (higher = more potent) falls from -0.546 to -0.985.

First: TAGATGACAGAGCTCATGCTAC
Second: TTCACCTGGTGAGTAGGTCTGG
The sensor-assay potency score (higher = more potent) of the first is lower: -0.751 for the first, -0.244 for the second.

Compared with TACCTCGTTGGTCATCTTCTTG, ATAACCGTGCTGCAAGTCGGGG is lower in sensor-assay potency score (higher = more potent): -0.968 for the first, -1.46 for the second.

Going from TTGATGTTGGCTGTGCGGCGGT to ATACCAGTCAATAACTCGCCGC, the sensor-assay potency score (higher = more potent) falls from -0.481 to -0.942.

Compared with TAAGCAATCTTAAGTGCGCTGG, TAACCGTGCTGCAAGTCGGGGA is lower in sensor-assay potency score (higher = more potent): 0.0217 for the first, -0.253 for the second.

First: TATAGCAGGTCACTCGTGTAGT
Second: TTCAGCAGGATCTCACGTCCTT
The sensor-assay potency score (higher = more potent) of the first is lower: -0.135 for the first, 0.0798 for the second.

Going from TTCTGAAAGATCTGCACCCGGC to TTCATGTTGTAGATGACAGAGC, the sensor-assay potency score (higher = more potent) falls from -0.677 to -0.761.

Compared with TTGTAGATGACAGAGCTCATGC, TAGGTCTGAATAACCTAGGCTC is higher in sensor-assay potency score (higher = more potent): -0.748 for the first, -0.534 for the second.

Work on TTCAATGCGGTAAGCAATCTTA yielded a sensor-assay potency score (higher = more potent) of -0.691.

These sequences were tested against CNGB1 in the same assay as above. Settings: shRNA.

Compared with TTTCTCTGTCCGCTCCTTGAAG, TGGGCTGGTACTGACATCCTGG is higher in sensor-assay potency score (higher = more potent): -0.823 for the first, -0.698 for the second.

Compared with TTGTCCGTAATGATGTCCCCGC, TTGACGTCTTGCGAGCTCTTGG is higher in sensor-assay potency score (higher = more potent): -0.775 for the first, -0.581 for the second.

First: TAGGACATACATCAGGTTGGTC
Second: TTTGCTAACGATGTTGTAGTTC
The sensor-assay potency score (higher = more potent) of the first is higher: 0.2 for the first, 0.184 for the second.

Compared with TTTGAACTTGCAGCAGAGCATG, TAGTAGGTCTGTCCGGCGGTGG is higher in sensor-assay potency score (higher = more potent): -1.2 for the first, -0.909 for the second.

First: TTCTCTTCTTCATAAGCTGGAA
Second: TAGGTAATCCATCAGCAGCCAG
The sensor-assay potency score (higher = more potent) of the first is higher: -0.514 for the first, -1.07 for the second.

First: TCTTTCTCCTCTTCAATCCGGG
Second: TGCGGTAGTAGGTCTGTCCGGC
The sensor-assay potency score (higher = more potent) of the first is lower: -0.237 for the first, 0.228 for the second.

Going from TTGTAGTTCACGTCGATGGCGA to TTCACCGTGCTGTCCATGCAGC, the sensor-assay potency score (higher = more potent) falls from -0.201 to -0.762.
